Screens (PubChem BioAssay)
CF NFkB inh: cystic fibrosis NF-kB activation inhibition. KKLEB NF-kB-GFP reporter, PAF-induced, GFP fluorescence overnight. inhibition, % at 5 µM. 360,000 tested, 0.86% active. AID 588850;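 active = at least 50% inhibition at 5 µM, scaled per plate between neutral and stimulator controls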;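 also: PAF is a Pseudomonas aeruginosa culture filtrate used as stimulus; plate controls were PAF-stimulated DMSO wells for no effect and unstimulated DMSO wells for full effect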
ABHD5 PLIN5 PPI: ABHD5-PLIN5 protein interaction inhibition. Q00G26+Q8WTS1. 360,000 tested, 0.78% active. Split G. princeps luciferase complementation, luminescence, 4 h. inhibition, % at 4 µM. AID 602281;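 active = inhibition above the mean inhibition across every tested compound plus 3 SD, cut at about 22% in these data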;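 also: 0% = DMSO only wells and the 100% control is not disclosed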
Target sequence (Q00G26 whole entry, looked up): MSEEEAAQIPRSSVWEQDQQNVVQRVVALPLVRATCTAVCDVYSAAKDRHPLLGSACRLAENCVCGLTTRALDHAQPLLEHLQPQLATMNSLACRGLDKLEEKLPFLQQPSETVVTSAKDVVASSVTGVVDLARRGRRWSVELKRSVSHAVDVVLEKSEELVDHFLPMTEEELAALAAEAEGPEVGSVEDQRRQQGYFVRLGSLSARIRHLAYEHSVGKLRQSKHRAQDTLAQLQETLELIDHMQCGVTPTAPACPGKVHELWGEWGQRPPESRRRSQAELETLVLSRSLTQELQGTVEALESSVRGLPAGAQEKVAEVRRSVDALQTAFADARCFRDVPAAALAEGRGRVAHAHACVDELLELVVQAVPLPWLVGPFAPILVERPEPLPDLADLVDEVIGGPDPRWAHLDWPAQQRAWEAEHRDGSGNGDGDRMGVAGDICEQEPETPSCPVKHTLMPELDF
Target sequence (Q8WTS1 whole entry, looked up): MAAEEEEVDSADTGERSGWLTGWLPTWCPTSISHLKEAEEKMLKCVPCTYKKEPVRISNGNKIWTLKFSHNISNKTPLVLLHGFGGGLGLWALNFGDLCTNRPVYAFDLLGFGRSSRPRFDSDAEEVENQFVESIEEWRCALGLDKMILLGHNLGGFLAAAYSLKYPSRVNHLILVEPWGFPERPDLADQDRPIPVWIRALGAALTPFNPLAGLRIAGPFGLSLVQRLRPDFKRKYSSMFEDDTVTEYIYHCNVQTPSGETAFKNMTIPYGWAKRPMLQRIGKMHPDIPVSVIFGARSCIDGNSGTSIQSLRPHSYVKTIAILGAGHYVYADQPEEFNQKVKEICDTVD
Peg3 prom inh: reduces Peg3 promoter-driven luciferase expression in HeLa | HeLa PEG-Prom luciferase reporter, luminescence, overnight | AID 588405 | 360,000 tested, 1.7% active | inhibition, % at 20 µM;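 active = inhibition of at least 50% at 20 µM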
KKLEB tox: reduces viability of KKLEB cystic fibrosis airway cells. activity change (cytotoxicity), % at 5 µM. AID 602141. KKLEB CF airway cells viability, ATPlite luminescence, overnight; stronger effect = lower value; cells stimulated with P. aeruginosa culture filtrate. 360,000 tested, 0.36% active;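 active = corrected activity change at or below -50% at 5 µM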
TRPM1 prom inh: reduces MITF-dependent TRPM1 promoter luciferase signal | SK-MEL-5 TRPM1 promoter luciferase, 24 h | inhibition, % at 12.5 µM | 330,000 tested, 0.83% active;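 active = mean inhibition across replicates of 60% or more, whatever share of single replicates reaches that level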
HIF-2a inh: inhibitors of HIF-2a | 786-0 RCC cells HIF-2a reporter, luciferase luminescence, overnight | inhibition, % at 18.8 µM | 360,000 tested, 0.72% active;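 active = inhibition of the luminescence signal of 40% or more relative to plate controls, in a single-dose primary screen at 18.75 µM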
Mdm2-MdmX confirm: confirmation of inhibitors of human Mdm2/MdmX interaction, set 2. shares compounds with HIF-2a inh. SaOS-2 split-luciferase Mdm2/MdmX complementation, luminescence. inhibition, % at 8 µM. 740 tested, 99% active. AID 504601;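 active = mean inhibition of the luminescence signal across two replicates at or above 26 percent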
HIF-2a inh conf: HIF-2a inhibition, single concentration confirmation; 1,800 tested, 56% active; 786-0 RCC cells, HIF-2a luciferase reporter luminescence, overnight; AID 651580; shares compounds with HIF-2a inh; inhibition, % at 18.8 µM;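 active = mean inhibition across four replicates of at least 40 percent at the single tested concentration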
HIF-1a counter: counter-screen for HIF-2a inhibitors: HIF-1a inhibition in MiaPaCa-2 cells; shares compounds with HIF-2a inh; MiaPaCa-2 HIF-1a luciferase reporter, desferoxamine, overnight; inhibition, % at 18.8 µM; 1,800 tested, 72% active;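 active = mean inhibition of the reporter signal across four replicates at the single tested dose of 50% or more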
The depositor's hits bear a star. Sampled rows, rich in hits. Any-hit rate of the full collection: about 3.1%.

Screening Nc1nc(F)nc2c1ncn2[C@@H]1O[C@H](CO)[C@@H](O)[C@@H]1O returned CF NFkB inh -9.1, ABHD5 PLIN5 PPI -0.9, Peg3 prom inh 22.8, KKLEB tox 15.2, TRPM1 prom inh 0.8 and HIF-2a inh 3.2.
For CNC[C@@H](CC1CCCCC1)NC[C@H](CC(C)C)NCCc1cccc(C(F)(F)F)c1 the results were CF NFkB inh 49.6, ABHD5 PLIN5 PPI 16.8, Peg3 prom inh 99.4*, KKLEB tox -72.0*, TRPM1 prom inh 100.3*, HIF-2a inh 32.0 and Mdm2-MdmX confirm 103.2*.
For CCOC(=O)Cn1cnc2scc(-c3ccc(C)cc3)c2c1=O the results were CF NFkB inh -4.6, ABHD5 PLIN5 PPI 2.8, Peg3 prom inh 19.3, KKLEB tox 6.7, TRPM1 prom inh 1.3 and HIF-2a inh 34.3.
`CCCn1c(=N)n(CC(=O)c2ccc(OCC(=O)OC)cc2)c2ccccc21` gave CF NFkB inh -4.1, ABHD5 PLIN5 PPI 9.6, Peg3 prom inh 6.1, KKLEB tox -14.9, TRPM1 prom inh 8.2, HIF-2a inh 46.7*, HIF-2a inh conf 2.6 and HIF-1a counter 4.1.
COC(=O)CSc1nnc(-c2sc3ccccc3c2Cl)o1 was read as CF NFkB inh 0.4, ABHD5 PLIN5 PPI 3.4, Peg3 prom inh 7.6, KKLEB tox 7.7, TRPM1 prom inh -3.2, HIF-2a inh 90.5*, HIF-2a inh conf 95.2* and HIF-1a counter 69.0*.
For COc1ccccc1N1CCN(C(=O)c2sc3nc(C)nc(N4CCN(c5ccccn5)CC4)c3c2C)CC1 the results were CF NFkB inh 14.6, ABHD5 PLIN5 PPI 8.6, Peg3 prom inh 46.8, KKLEB tox -7.2, TRPM1 prom inh 11.7 and HIF-2a inh 9.9.
Screening NC(c1csc(Nc2nncc3ccccc23)n1)c1ccccc1Cl (stereo not given) returned CF NFkB inh 12.5, ABHD5 PLIN5 PPI -4.3, Peg3 prom inh 14.6, KKLEB tox -17.5 and HIF-2a inh 5.8.
For O=C1CC(NS(=O)(=O)c2cc(F)ccc2F)CN1c1cccc(F)c1 (stereo not given) the results were CF NFkB inh -3.8, ABHD5 PLIN5 PPI -0.6, Peg3 prom inh 2.7, KKLEB tox 9.4, TRPM1 prom inh -5.1 and HIF-2a inh 5.0.
Screening COCCN1C(=O)COc2ccccc2C1C(=O)NC1CCCC1 (stereo not given) returned ABHD5 PLIN5 PPI 2.2 and HIF-2a inh 0.6.
For CCN1CCN(C(=S)c2ccc(-c3ccccc3)cc2)CC1 the results were CF NFkB inh -9.7, ABHD5 PLIN5 PPI 1.9, Peg3 prom inh 21.9, KKLEB tox 6.5, TRPM1 prom inh 4.7, HIF-2a inh 80.0*, HIF-2a inh conf 95.2* and HIF-1a counter 77.6*.
Cn1c(=O)c2cc(S(=O)(=O)Nc3cc(C(=O)O)cc(C(=O)O)c3)ccc2n(C)c1=O was read as CF NFkB inh 2.6, ABHD5 PLIN5 PPI 2.0, Peg3 prom inh 12.2, KKLEB tox 4.5, TRPM1 prom inh 9.1 and HIF-2a inh 13.0.
For CC(=O)NN(O)C1N(C)C(=O)N(Cc2ccccc2)C1(C)C (stereo not given) the results were CF NFkB inh 4.2, ABHD5 PLIN5 PPI 4.4, Peg3 prom inh 0.1, KKLEB tox 0.7, TRPM1 prom inh -5.0 and HIF-2a inh 10.4.
Cc1cn([C@H]2C[C@H](O)[C@@H](CNC(=O)[C@H](N)C3CC3)O2)c(=O)[nH]c1=O was read as CF NFkB inh 16.8, ABHD5 PLIN5 PPI 6.1, Peg3 prom inh -8.0, KKLEB tox 0.5 and HIF-2a inh -7.9.
